# ChEMBL document CHEMBL4513216, “Probing the Open Global Health Chemical Diversity Library for Multistage-Active Starting Points for Next-Generation Antimalarials” (ACS Infect Dis, 2020)
# The campaign covered roughly 68,000 compounds. About 2,700 (4%) showed an effect of 50% or more. For the sample, strong results were picked, then their nearest neighbours and some compounds at random.
# Test system: Plasmodium berghei
# Test: Screen against P. berghei liver stage (PbLuc), transformed with Luciferase, at 2uM
# Type: functional, HepG2
# Conditions: tested at 2 uM
row,SMILES,INHIBITION
1,COCCN1C[C@H]2CCN(C(=O)c3cc(C)on3)CC[C@H]2S1(=O)=O,63.35%
2,CCCc1cc(=O)[nH]c(-c2ccccc2CN(C)CCC(C)C)n1,-4.05%
3,Cn1c(CCCNC(=O)Nc2cn[nH]c2)nc2ccccc21,29.13%
4,Cc1nc(C2CCCN(C(=O)c3cccc4c3OCO4)C2)no1 (configuration not stated),27.31%
5,O=C1C[C@H]2[C@@H](CCN2C(=O)c2cscn2)N1Cc1cccnc1,-12.98%
6,COc1cc2c(cc1CN1CCc3sccc3C1C)OCCO2 (configuration not stated),18.06%
7,CCC(NC(=O)c1ccc2[nH]ccc2c1)C(=O)N1CCOCC1 (configuration not stated),5.98%
8,CC(=O)c1ccc(F)cc1-c1cc(NCCO)nc2[nH]ccc12,6.85%
9,Cc1cccc(COC[C@@]23CCC[C@@H]2CN(S(=O)(=O)N(C)C)C3)n1,31.96%
10,CC(C)N(Cc1cccnc1)C(=O)CCSc1ccc(C#N)cc1,16.72%
11,CCN(CC)c1ncc(Cl)c(C(=O)NC2CCc3nccn3C2)n1 (configuration not stated),59.56%
12,CCn1cc(C2CCN(Cc3ccnc(N(C)C)c3)CC2)cn1,5.17%
13,COc1cccc([C@H]2CN(C(C)=O)[C@@H]3CCN(Cc4ccsc4)C[C@H]23)c1,-24.17%
14,CC(C)N(C)Cc1cnc2n1CCN(C(=O)Cc1cccs1)C2C (configuration not stated),70.31%
15,CCOc1ncccc1CNc1nnc(C)c(C)c1C#N,-27.71%
16,CCC1c2ccccc2CCN1C(=O)c1ccnc(C(=O)OC)c1 (configuration not stated),20.34%
17,CCn1cnc(NC(=O)NCC2CCS(=O)(=O)CC2)n1,28.85%
18,CN(C)C(=O)C1CCC2(CCN(Cc3cnn(C)c3)CC2)C1 (configuration not stated),9.65%
19,NC(=O)c1ccc(CN2CCCC(N3CCCC3)C2)cc1 (configuration not stated),58.65%
20,Cc1ccc(N2CCC(c3cc(Cc4ccccc4)n[nH]3)CC2)nn1,-45.89%
21,CCOCC1CN(c2ccc(C)nn2)Cc2nn(CC)cc21 (configuration not stated),-3.19%
22,CCCS(=O)(=O)N1CCC(n2nc(-c3cc(C)oc3C)ccc2=O)CC1,-17.72%
23,Cc1cccc(CN2CCC3(CCCN(C(=O)CN(C)C)C3)C2=O)n1 (configuration not stated),28.95%
24,COc1cccc(OCCNCc2c(C)nn(C)c2N(C)C)c1,-14.3%
25,CC(C)NC(=O)c1cc(-c2ccc(S(C)(=O)=O)cc2)c2cnn(C)c2n1,10.93%
26,Cc1c(C2=NS(=O)(=O)N(C)C(C(=O)Nc3ccc(Br)cc3)=C2)cnn1C,22.84%

row,SMILES,INHIBITION
1,Cc1ccc(C(O)CNC(=O)NCc2c(C)cc(C)[nH]c2=O)cc1 (configuration not stated),-11.2%
2,CN1CCCC[C@@H]2[C@H]1[C@@H](c1ccccc1)CCN2C(=O)c1cccnc1,51.57%
3,CC(=O)c1c(C)nn(S(=O)(=O)c2ccc(Cl)cc2)c1C,11.8%
4,O=C(c1ccc(-n2cnnc2)cc1Cl)N1CCCC2(CCNC2)C1 (configuration not stated),57.75%
5,Cc1nc(C2CCCN2C(=O)c2ccc(F)cc2)ncc1C(N)=O (configuration not stated),21.33%
6,Cc1nccc([C@H]2C[C@@H]3CCN(S(=O)(=O)N(C)C)C[C@H]3O2)n1,21.33%
7,c1ccc(OC2COC3(CCN(CC4CC4)CC3)C2)nc1 (configuration not stated),-17.63%
8,O=C(Nc1ncc[nH]1)c1cc(-c2cccnc2)n[nH]1,-36.68%
9,Cc1ccc(N2CCC3(CN(Cc4cccs4)CCC3(F)F)C2)nn1 (configuration not stated),-17.41%
10,CCC(CC)C(CNC(=O)Nc1cnn(CCOC)c1)N(C)C (configuration not stated),66.11%
11,CCOC(=O)N1CCN(c2nc(NC3CC3)c3ccccc3n2)CC1,27.85%
12,Cc1cccc2[nH]c(-c3cn(C4CCNCC4)nn3)nc12,57.92%
13,CNC(=O)c1nc(COc2c(C)occc2=O)no1,20.19%
14,CC(C)c1nnc2n1CCN(C(=O)c1ccc(CN(C)C)cc1)C2,50.72%
15,CC1CN(c2ncccc2C(=O)Nc2cccc3c2CCCC3)CCN1 (configuration not stated),39.51%
16,CCOCc1nc2c(c(NCCNC(C)=O)n1)CCN(C(C)=O)CC2,18.28%
17,COC(=O)c1ccc(NCc2csc(C)n2)cc1Cl,-37.11%
18,O=C(c1cc(=O)c(OCc2ccccc2F)co1)N1CCSCC1,36.6%
19,Cc1nnc(N2CC[C@@H](OCC3CC3)[C@@H](Cc3ccccc3)C2)s1,1.74%
20,CC(C)Cc1nc(CCn2cncn2)n(-c2ccc3c(c2)OCCO3)n1,61.14%
21,CN(C)Cc1nnc(C2CCN(c3ncccn3)CC2)n1C1CC1,-61.17%
22,CN1CCCC(CCC(=O)NCCc2nnc(N)s2)C1 (configuration not stated),49.25%
23,O=C(NC1CC1)c1cc(C2CCCN(Cc3ccccn3)C2)no1 (configuration not stated),-15.37%
24,CCC(C)(C)NC(=O)Cn1nnc(CN(C)C(=O)c2ccccc2)n1,2.49%
25,Cc1nc(C)c(C(=O)NCCNc2ncccc2C(F)(F)F)s1,-90.65%
26,Cc1cccc(CN2C(=O)C[C@H]3[C@@H]2CCN3Cc2ccccn2)n1,-11.91%
